Common to all, as to assay: yeast three-hybrid, YBZ-1, SC-Leu-His + 0.5 mM 3-AT, 4 days
Common to all, as to details: tags: N-Gal4 AD-HA kept; label: inside an RPR1-promoter hybrid RNA with tandem MS2 sites; ssRNA

One experiment deals with PUM1 PUF domain R1-NWG (Homo sapiens, UniProt Q14671 828-1176, S863N;R864W;Q867G). In a few lines:
(§1)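 The interaction score is the logarithmic change in variant frequency from input to selection. It uses log2, with a pseudocount of 1 for absent variants, and frequencies came from PCR-amplified, Illumina-sequenced repeat regions. The libraries were Pumilio-1 PUF domains randomized at the three base-contacting residues per repeat, co-expressed with matching RNA elements in strain YBZ-1 (LexA–MS2 coat fusion, HIS3 reporter). Plating lasted four days on SC-Leu (input) or SC-Leu-His + 0.5 mM 3-AT (selection).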

The target in the next experiment is T1, PUM1 PUF domain R6-MYG (Homo sapiens, UniProt Q14671 828-1176, N1043M;Q1047G).
T1 sequence: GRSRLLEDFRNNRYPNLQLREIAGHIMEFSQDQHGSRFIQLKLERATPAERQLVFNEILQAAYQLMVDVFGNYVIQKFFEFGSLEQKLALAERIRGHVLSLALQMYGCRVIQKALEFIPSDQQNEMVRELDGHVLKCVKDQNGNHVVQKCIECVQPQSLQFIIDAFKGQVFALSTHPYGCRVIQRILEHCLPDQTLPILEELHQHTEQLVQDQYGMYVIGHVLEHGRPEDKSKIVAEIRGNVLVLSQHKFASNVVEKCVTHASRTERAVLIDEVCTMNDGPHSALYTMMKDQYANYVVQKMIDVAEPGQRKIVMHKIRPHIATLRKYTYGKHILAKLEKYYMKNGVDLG
In a few lines:
as §1

Another experiment has as its target PUM1 PUF domain R8-KFR (Homo sapiens, UniProt Q14671 828-1176, N1122K;Y1123F;Q1126R). In a few lines: as §1
The next experiment addresses PUM1 PUF domain R3-ASY (Homo sapiens, UniProt Q14671 828-1176, C935A;R936S;Q939Y). In a few lines: as §1
The next experiment deals with T2, PUM1 PUF domain R6-RWS (Homo sapiens, UniProt Q14671 828-1176, N1043R;Y1044W;Q1047S).
T2 sequence: T1 sequence with M216R, Y217W, G220S
In outline: as §1

In the next experiment the target is PUM1 PUF domain R4-VNT (Homo sapiens, UniProt Q14671 828-1176, N971V;H972N;Q975T). In outline:
as §1

A further experiment deals with PUM1 PUF domain R5-RNI (Homo sapiens, UniProt Q14671 828-1176, C1007R;R1008N;Q1011I). In a few lines:
as §1

In another experiment the target is PUM1 PUF domain R2-EWS (Homo sapiens, UniProt Q14671 828-1176, N899E;Y900W;Q903S). In outline: as §1
In the next experiment the target is PUM1 PUF domain R7-GCG (Homo sapiens, UniProt Q14671 828-1176, S1079G;N1080C;E1083G). In a few lines: as §1
PUM1 PUF domain R7-GCG, sequence (Q14671 828-1176 S1079G/N1080C/E1083G): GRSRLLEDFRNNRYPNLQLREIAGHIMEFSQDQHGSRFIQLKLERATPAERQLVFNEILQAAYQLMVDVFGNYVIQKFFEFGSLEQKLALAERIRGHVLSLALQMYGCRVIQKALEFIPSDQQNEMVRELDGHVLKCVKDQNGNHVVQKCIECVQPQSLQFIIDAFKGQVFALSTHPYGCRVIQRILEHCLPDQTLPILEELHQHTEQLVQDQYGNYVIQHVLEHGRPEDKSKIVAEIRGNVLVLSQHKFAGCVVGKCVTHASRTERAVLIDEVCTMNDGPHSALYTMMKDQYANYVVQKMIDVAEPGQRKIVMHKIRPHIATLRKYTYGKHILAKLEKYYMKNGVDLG

Numbering of substitutions follows the chain as printed.

PUM1 PUF domain R4-VNT, sequence (Q14671 828-1176 N971V/H972N/Q975T): as the sequence (Q14671 828-1176 S1079G/N1080C/E1083G) above, with N144V, H145N, Q148T, G252S, C253N, G256E counted along it

With “GGCUAGAACUAGUGGAUCCCCCGGCGCCCGGCGGCUCGAGCCCGGGUAAGUGUAAAUUGUCUGCAUGCCGCCGGGCGCCAUGCCUGCAGGUCGACUCUAGAAAACAUG”, the binding signal with PUM1 PUF domain R1-NWG is 5.42 log2 enrichment (interaction score). For the sequence “GGCUAGAACUAGUGGAUCCCCCGGCGCCCGGCGGCUCGAGCCCGGGUAAGUGUAAAUAGUCUGCAUGCCGCCGGGCGCCAUGCCUGCAGGUCGACUCUAGAAAACAUG”, the binding signal with PUM1 PUF domain R6-MYG is 4.1 log2 enrichment (interaction score); in the experiment with PUM1 PUF domain R8-KFR, 6.77 log2 enrichment (interaction score); with PUM1 PUF domain R3-ASY it was 2.58 log2 enrichment (interaction score); in the experiment with PUM1 PUF domain R6-RWS it was 6.05 log2 enrichment (interaction score). For the sequence “GGCUAGAACUAGUGGAUCCCCCGGCGCCCGGCGGCUCGAGCCCGGGUAAGUGUAUAUAGUCUGCAUGCCGCCGGGCGCCAUGCCUGCAGGUCGACUCUAGAAAACAUG”, the binding signal with PUM1 PUF domain R4-VNT was 2.54 log2 enrichment (interaction score). “GGCUAGAACUAGUGGAUCCCCCGGCGCCCGGCGGCUCGAGCCCGGGUAAGUGUACAUAGUCUGCAUGCCGCCGGGCGCCAUGCCUGCAGGUCGACUCUAGAAAACAUG”: the binding signal with PUM1 PUF domain R4-VNT was 0.69 log2 enrichment (interaction score). As to “GGCUAGAACUAGUGGAUCCCCCGGCGCCCGGCGGCUCGAGCCCGGGUAAGUGUCAAUAGUCUGCAUGCCGCCGGGCGCCAUGCCUGCAGGUCGACUCUAGAAAACAUG”, the binding signal with PUM1 PUF domain R5-RNI is 3.78 log2 enrichment (interaction score).

With “GGCUAGAACUAGUGGAUCCCCCGGCGCCCGGCGGCUCGAGCCCGGGUAAGUGUAAAAAGUCUGCAUGCCGCCGGGCGCCAUGCCUGCAGGUCGACUCUAGAAAACAUG”, the binding signal with PUM1 PUF domain R2-EWS was 6.34 log2 enrichment (interaction score). For “GGCUAGAACUAGUGGAUCCCCCGGCGCCCGGCGGCUCGAGCCCGGGUAAGUGUAAAGAGUCUGCAUGCCGCCGGGCGCCAUGCCUGCAGGUCGACUCUAGAAAACAUG”, the binding signal in the experiment with PUM1 PUF domain R2-EWS was 4.8 log2 enrichment (interaction score). Take “GGCUAGAACUAGUGGAUCCCCCGGCGCCCGGCGGCUCGAGCCCGGGUAAGUUUAAAUAGUCUGCAUGCCGCCGGGCGCCAUGCCUGCAGGUCGACUCUAGAAAACAUG”: the binding signal in the experiment with PUM1 PUF domain R7-GCG is 3.64 log2 enrichment (interaction score).
